Results as given in PubChem BioAssay (NCI).
The panel holds about 83,000 compounds, 20% with a hit somewhere; the sample as a whole holds those more often.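 48-hour exposure, single concentration, 96-well plates; percent growth endpoint where 0 means no net growth. Active: below 10.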 Activity calls are given as the source filed them.

Columns and labels:
Test in all cases: NCI-60 one-dose screen, 48 h (100 = growth as untreated, 0 = no growth, -100 = all killed)
Settings in all cases: 10 µM
[1] = system: NCI-H23 lung
[2] = system: NCI-H226 lung
[3] = system: NCI-H460 lung
[4] = system: NCI-H522 lung
[5] = system: A549/ATCC NSCLC
[6] = system: 786-0 renal
[7] = system: COLO 205 colon
[8] = system: DU-145 prostate
[9] = system: K-562 leukemia
[10] = system: MALME-3M melanoma
[11] = system: MDA-MB-231 breast
[12] = system: RXF 393 renal
[13] = system: SF-268 CNS
[14] = system: SF-295 CNS
[15] = system: SF-539 CNS
[16] = system: M14 melanoma
[17] = system: HOP-92 NSCLC
[18] = system: UACC-257 melanoma

Measured: growth

COc1ccc([C@H]2[C@H](C(=O)Nc3cccnc3)c3ccccc3C(=O)N2c2ccccc2)cc1
inactive: [1] 90.5% | [2] 95.9% | [3] 91.4% | [4] 82.4% | [5] 87.8% | [6] 91.2% | [7] 63.2% | [8] 107% | [9] 99.9% | [10] 108% | [11] 95.9% | [12] 94.2% | [13] 93.9% | [14] 70.7% | [15] 114% | [16] 86.2%

O=C1c2c(c3c4ccccc4n(CCCCCCN4CCOCC4)c3c3[nH]c4ccccc4c23)C(=O)N1O
active: [6] 5.72% | [9] -32.9%
inactive: [1] 81.5% | [2] 66.7% | [3] 72.2% | [4] 67.3% | [5] 81.1% | [7] 36% | [8] 109% | [10] 117% | [11] 48.5% | [12] 90.3% | [13] 92.9% | [14] 108% | [15] 92.4% | [16] 81.9%

COc1ccc(Cc2cnc(N)nc2N)cc1OC
inactive: [1] 96.8% | [2] 99.1% | [3] 105% | [17] 90.1% | [5] 101% | [6] 109% | [8] 114% | [10] 113% | [11] 95.3% | [12] 105% | [13] 106% | [14] 96.2% | [15] 107% | [18] 100% | [16] 108%

c1cncc(-c2csc(-c3c[nH]c4ccccc34)n2)c1
inactive: [1] 84.4% | [2] 84.1% | [3] 97% | [4] 73.5% | [5] 78.8% | [6] 103% | [7] 94.9% | [8] 103% | [9] 97.7% | [10] 78.8% | [11] 73.5% | [12] 111% | [13] 92.5% | [14] 92.6% | [15] 84.9% | [16] 85.8%

c1cnc2[nH]cc(-c3nc(-c4ccsc4)cs3)c2c1
inactive: [1] 80.2% | [2] 74.4% | [3] 109% | [4] 79.4% | [5] 84.7% | [6] 107% | [7] 117% | [8] 98.8% | [9] 109% | [10] 121% | [11] 85.6% | [12] 98.3% | [13] 79.9% | [14] 101% | [15] 93.7% | [16] 104%

CCCCc1oc2ccccc2c1C(=O)c1cc(I)c(OCCN(CC)CC)c(I)c1
active: [1] -38.9% | [2] -36% | [3] -76.7% | [17] -68.7% | [5] 9.9% | [6] -90.5% | [7] -79.8% | [10] -72.6% | [11] -79.8% | [12] -70.3% | [14] -66.7% | [15] -19% | [18] -61% | [16] -75.3%
inactive: [8] 34.1% | [13] 30.8%

COc1ccc2nc(Cl)c(Cn3nnc(Cc4ccccc4)n3)cc2c1
inactive: [1] 32.5% | [2] 39% | [3] 40% | [4] 38% | [5] 31.5% | [6] 47.5% | [7] 24.9% | [8] 61.6% | [9] 32.9% | [10] 34.4% | [11] 50.7% | [12] 60.2% | [13] 51.5% | [14] 37.4% | [15] 67.5% | [16] 30.3%

COCCn1cc(-c2nc(-c3cccnc3)cs2)c2cc(F)ccc21
inactive: [1] 94% | [2] 91.5% | [3] 92.7% | [4] 70.6% | [5] 90.1% | [6] 90.8% | [7] 104% | [8] 90.4% | [9] 95.2% | [10] 99.8% | [11] 92.3% | [12] 99.5% | [13] 90.7% | [14] 95.6% | [15] 80.9% | [16] 96.2%

O=C(Nc1ccccc1)Nc1ncnc2c1ncn2-c1ccccc1
inactive: [1] 90.9% | [2] 59.1% | [4] 74.4% | [5] 44.5% | [6] 12.1% | [7] 86.1% | [8] 99.2% | [9] 98.7% | [10] 76.5% | [11] 68.3% | [12] 95.4% | [13] 92.5% | [14] 31% | [15] 82.8% | [16] 81.4%
active: [3] 7.9%

Nc1ccccc1NC(=O)c1ccc(CCCC(=O)Nc2ccc(C3CC3N)cc2)cc1 (stereo not given)
active: [4] -34.4% | [7] -5.7%
inactive: [1] 37.2% | [2] 27.5% | [3] 40.4% | [5] 34.8% | [6] 38.8% | [8] 38.7% | [9] 25.4% | [10] 21.7% | [11] 47.5% | [12] 20.8% | [13] 32.6% | [14] 22.1% | [15] 30.9% | [16] 27%

O=C(CCCCNC(=O)c1nc(-c2ccccc2)n(-c2ccccc2)n1)NO
inactive: [1] 87% | [2] 83.9% | [3] 78.1% | [4] 27.7% | [5] 84.2% | [6] 92% | [7] 84.9% | [8] 98.6% | [9] 81.7% | [10] 23.5% | [11] 86.2% | [12] 84.2% | [13] 90.1% | [14] 93.6% | [15] 65.1% | [16] 66.8%
